# DT40 TDP1 no CPT: qHTS for Inhibitors of human tyrosyl-DNA phosphodiesterase 1 (TDP1): qHTS in cells in absence of CPT; DT40 Tdp1-/- hTDP1 cells, no CPT, ATP luminescence, 48 h; Potency, µM (series often up to 46.2 µM), for the others: at the highest dose activity change, negative = growth inhibition, most hits filed as inhibitors; hit rate 15% among 420,000; note: potency is the fitted concentration of half-maximal effect; nearly all actives have a fitted effect of over 55% in size
#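 Cells were dispensed at 400 per well, compounds added by pin tool, plates incubated ≥48 hr at 37 °C, then CellTiter-Glo added for 30 min at room temperature before luminescence reading. Line: DT40 Tdp1-/- complemented with hTDP1; camptothecin omitted.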
# HT1080 IDH1KD tx: qHTS for induction of synthetic lethality in tumor cells producing 2HG: qHTS for the HT-1080-IDH1KD cell line; HT-1080 IDH1 knockdown viability, ATP luminescence, 48 h; Potency, µM (titrated, usually from 46.1 µM), without a hit: top-dose activity, negative = toxicity, most hits filed as cytotoxic; AID 686971, 2013; hit rate 2% among 360,000;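 note: potency is the fitted concentration of half-maximal effect; 0% = DMSO wells and -100% = cell-free medium wells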
#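 Assay cells: HT-1080 with IDH1 knockdown, 750 per well, RPMI/5% FBS. Exposure: 48 h at 37 °C following 2 h pre-incubation. Read: CellTiter-Glo luminescence; fitted concentration-response, curve class assigned.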
# HT1080-NT tox: qHTS for induction of synthetic lethality in tumor cells producing 2HG: qHTS for the HT-1080-NT fibrosarcoma cell line. HT-1080-NT fibrosarcoma viability, CellTiter-Glo ATP luminescence, 48 h. Potency, µM (doses to about 46.1 µM), without a hit: at the top dose activity, negative = less viability, usual class: cytotoxic. hit rate 1.6% among 360,000;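 note: NT is the 2HG producing partner of a matched IDH1 knockdown line; potency is the fitted concentration of half-maximal effect; 0% = DMSO-treated cells and -100% = media-only wells without cells; nearly all actives have a fitted effect of over 55% in size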
#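 750 cells/well, RPMI + 5% FBS; 2 h settle, compound pin-transfer, 48 h at 37 degrees C. CellTiter-Glo 10 min RT, luminescence. Normalized to DMSO and media-only wells.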
# IL1B secr inh: qHTS for Inhibitors of Inflammasome Signaling: IL-1-beta AlphaLISA Primary Screen; THP-1 LPS/ATP IL-1B secretion, AlphaLISA, 16 h; active compounds read low; activity change, % at 57.5 µM; hit rate 4.7% among 360,000; AID 743279, 2014; in the data active = activity change below about -50%; inconclusive = mostly about -30% to -49%
#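 Secreted IL-1B measured by AlphaLISA bead assay after 16 h compound exposure of THP-1 cells; compounds (final up to 57.5 uM) added 1 h before LPS (250 ng/mL) and ATP (1.25 mM) stimulation; lower signal means less secretion.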
# DT40 TDP1 CPT: qHTS for Inhibitors of human tyrosyl-DNA phosphodiesterase 1 (TDP1): qHTS in cells in presence of CPT | chicken DT40 Tdp1-/-;hTDP1 cells + 20 nM CPT, ATP luminescence, 48 h | Potency, µM (doses to about 46.2 µM), for the others: at the top dose activity change, negative = growth inhibition, hits mostly inhibitors | hit rate 12% among 420,000 | AID 686979, 2013; note: potency is the fitted concentration of half-maximal effect; nearly all actives have a fitted effect of over 55% in size
#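 Chicken DT40 Tdp1-/- cells complemented with human TDP1, 400 cells/well, exposed to compounds plus 20 nM camptothecin for at least 48 h at 37 C; viability read as ATP content by CellTiter-Glo luminescence.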
# Starred values were filed as active, the others as inactive; u = inconclusive; x = no result given; [ ] = remark or other dose. Sampled rows, rich in hits. Any-hit rate of the full collection: about 19%. Unless noted, calls come from the whole dose curve; as a rule, active = well fitted curve in the direction sought with a large enough effect; inconclusive = small, poorly fitted or top-dose-only effect, or another doubt; inactive = no such curve, though single readings can be large; an effect the other way counts as inactive or inconclusive. Unless noted, % is set by controls: 0 for no effect and ±100 for the full control effect.
SMILES,DT40 TDP1 no CPT,HT1080 IDH1KD tx,HT1080-NT tox,IL1B secr inh,DT40 TDP1 CPT
O=S(=O)(c1ccc(Cl)c(NC(=S)Nc2ccccc2N2CCOCC2)c1)N1CCOCC1,-25%,-1%,5%,-15,-3%
Cc1ccc(CNC(=O)c2ccc(N3CCC4(CC3)CC(c3cccc(Br)c3)=NO4)c(N)c2)cc1,5.8µM*,0%,-6%,19,6.5µM*
COc1ccc(/C=N/Nc2nc3ccccc3c(=O)n2-c2ccccc2)cc1OC,u,-17%,-17%,-19,u
CCc1noc(C)c1C(=O)Nc1nc(-c2ccc(Cl)cc2Cl)cs1,18µM*,0%,2%,u,18µM*
CSc1ncccc1C(=O)Nc1nc2ccc(Oc3ccccc3)cc2s1,u,-9%,-21%,-7,21µM*
COc1cc(-c2noc(C)c2C(=O)NCc2ccc(C)o2)cc(OC)c1OC,u,12%,0%,25,u
CCOC(=O)N1CCC(NC(=O)C2CCN(S(=O)(=O)N3CCC(C)CC3)CC2)CC1,-25%,1%,0%[9.24 µM],0,-19%
O=C(Nc1cccc(F)c1)N1CCc2nc(NCc3cccc(Oc4ccccc4)c3)ncc2C1,15µM*,u,23µM*,75,u
COCCCNc1nc(CC(C)C)nc2c1nnn2Cc1ccccc1,u,5%,4%,4,-29%
CCOc1ccc(NC(=O)CSC2=C(C#N)C(c3ccc4c(c3)OCO4)CC(=O)N2)cc1 (stereo not given),-27%,u,-9%,-55*,-26%
Cc1ncc(CN2CCC(C(=O)Nc3ccc(-n4cccn4)cc3)CC2)s1,-5%,12%,-4%,-6,-27%
COc1ccc(C)cc1NC(=O)C(=O)NCC(c1cccnc1)N1CCN(c2ccccc2F)CC1 (stereo not given),18µM*,x,x,x,u
CCOC(=O)c1sc2nc(C)nc(NCc3ccccc3)c2c1C,21µM*,-8%,-7%,-26,10µM*
O=C(Nc1ccccc1)c1cccc(S(=O)(=O)N2CCCCC2)c1,8%,1%,-2%,15,-26%
COc1ccc(N2CCOCC2)c(NC(=O)c2ccc3c(c2)OCO3)c1,21µM*,0%,4%,-9,u
COc1ccc(-c2sc3ccc(N4CCOCC4)cc3c2C#CC2(O)CCCCC2)cc1,u,u,21µM*,105,u
CSc1cccc(NC(=O)COc2ccccc2)c1,4.6µM*,7%,15%,3,8.2µM*
CC1Nc2ccccc2C(=O)N1NC(=O)c1ccc(Br)cc1 (stereo not given),3%,3%,-4%,19,12%
COc1cccc(/C=N/NC(=O)C(=O)N/N=C/c2cccc(OC)c2O)c1O,1.6µM*,6%,-8%,154,1µM*
CC(=O)C(=Cc1ccc(-c2ccccc2)cc1)C(=O)c1ccccc1,u,23µM*,15µM*,-112*,18µM*
Cn1cc(S(=O)(=O)c2ccc(Cl)cc2)c(=O)c2cc(F)c(N3CCCC3)cc21,16µM*,x,x,x,21µM*
CCN(C(=O)CCS(=O)(=O)c1ccc2c(c1)oc(=O)n2C)c1ccc(OC)cc1,2%,0%,12%,3,-1%
CC1(C)C=C(c2ccc(O)cc2)CC(C)(C)N1,-7%,0%,0%,-11,0%
Cc1noc(C)c1S(=O)(=O)NCCc1csc2nc(-c3ccc(F)cc3)nn12,23µM*,x,x,x,18µM*
CC(C)(C)N1CC(c2nc3ccccc3n2CCOc2ccccc2)CC1=O (stereo not given),u,-5%,-3%,-19,u
SMILES,DT40 TDP1 no CPT,HT1080 IDH1KD tx,HT1080-NT tox,IL1B secr inh,DT40 TDP1 CPT
Cc1ccc(N2C(=O)c3ccccc3C2=O)cc1,7%,1%,10%,20,4%
CCS(=O)(=O)N1CCC(C(=O)NCCCN2CCN(c3ccccc3F)CC2)CC1,3%,14%,0%,28,0%
CCOC(=O)N1CCN(C(=O)c2cn(CCOC)c(=O)c3c2c2ccccc2n3C)CC1,-19%,-2%,3%,-3,7%
Cc1nc2c(C(=O)N3CCCC3)cnn2c(C)c1Cc1c(F)cccc1Cl,-26%,4%,7%,-2,-36%
COc1ccc(CC(=O)N/N=C/c2cccn2-c2ccc([N+](=O)[O-])cc2)cc1OC,15µM*,4%,0%,-13,16µM*
Cn1cc(S(=O)(=O)c2ccccc2)c(=O)c2cc(Cl)ccc21,u,4%,29%,-19,16µM*
CCCCN(Cc1ccccc1)S(=O)(=O)c1cc2c(cc1Br)CC(C)N2C(C)=O (stereo not given),18µM*,-13%,-10%,0,18µM*
CCN(CC)C(=O)[C@H]1C[C@H](CC(=O)NCCN2CCOCC2)C(=O)N2CCc3c([nH]c4cc(CCC(=O)N(C)C)ccc34)[C@]12C,-6%,5%,-1%,-10,0%
O=[N+]([O-])c1cccc(N=Nc2ccc(O)cc2O)c1,5.2µM*,5.8µM*,u,-68*,3.3µM*
CCc1ccccc1NC(=O)C(=O)NCC(c1cccnc1)N1CCN(c2ccccc2F)CC1 (stereo not given),15µM*,x,x,x,u
Cn1cccc1-c1cc(C(=O)N/N=C/C=C/c2ccccc2)[nH]n1,u,-9%,-5%,-91*,u
C=C(CCO)C1=CCN(S(=O)(=O)C(C)(C)C)[C@H]1CCO,-3%,4%,0%,-2,-4%
O=C1OC(CC(=O)N(Cc2nnc(-c3ccccc3Cl)o2)C2CC2)c2ccccc21 (stereo not given),u,9%,3%,-1,u
O=C(CSC1=NCCN1)NC1CCCCCC1,18µM*,-17%,-6%,-97*,u
O=C(CNC(=O)c1ccccc1)NCC(=O)OCC(=O)c1ccc2ccccc2c1,-8%,x,x,x,u
CCOCCCN1CN(S(=O)(=O)c2ccc(Cl)cc2)c2nc3ccccc3nc21,u,8%,11%,-5,0%
COc1ccc(OC)c(CN2CCCC(c3nc(C)ncc3-c3ccc(F)cc3)C2)c1 (stereo not given),u,x,x,x,21µM*
CCOCCCNC(=S)NCCNc1nc2c(C)cccc2cc1C#N,u,0%,u,-12,u
Cc1[nH]c(C)c(S(=O)(=O)N2CCN(c3ccccc3F)CC2)c1C(=O)N1CCCC1,13%,-2%,-2%,-1,1%
Cc1ccn2cc(-c3cccc(NS(C)(=O)=O)c3)nc2c1,-24%,-3%,0%,u,-13%
